Laboratory results as given in PubChem BioAssay AID488845 (National Center for Advancing Translational Sciences (NCATS), 2010).
Calls of active or inactive are those of the source. The call rests on the fitted dose curve; in most records, active means well fitted curve in the direction sought with a large enough effect; inactive means no such curve, though single readings can be large or run the other way.

Molecular target: Lysosomal acid glucosylceramidase (Homo sapiens) (UniProt P04062)
Assay: qHTS Assay for Inhibitors and Activators of N370S glucocerebrosidase as a Potential Chaperone Treatment of Gaucher Disease: Primary Screen Confirmation Using LC/MS
Conditions: N370S GC spleen homogenate, 4MU-glucoside, LC/MS detection
Text: NIH Chemical Genomics Center [NCGC] NIH Molecular Libraries Probe Production Centers Network [MLPCN] MLPCN Grant: MH086442-01 Assay Submitter (PI): Wei Zheng Glucocerebrosidase (GC) catalyzes the hydrolysis of beta-glucocerebroside to glucose and ceramide in lysosomes. Mutations in the glucocerebrosidase gene result in Gaucher disease, an autosomal recessive lysosomal storage disorder. Many of the mutations encountered in patients with Gaucher disease are missense alterations that may cause misfolding, decreased stability and/or mistrafficking of this lysosomal protein. […] These inhibitors include iminosugar analogs and three non-iminosugar inhibitors identified from a previous HTS of 62,000 compounds with the wild type recombinant enzyme. However, the enhancement of enzyme activity by the chaperone action of an enzyme inhibitor must be balanced against the direct inhibition of the enzyme. An enzyme activator could also function as a chaperone by binding to the enzyme and helping to correct its misfolding and mistrafficking. While activators for GC have not yet been identified, they may have better therapeutic potential than inhibitors. Therefore the discovery and development of chemical activators may provide a new strategy for the chaperone therapy. We have optimized a new assay using N370S mutant GC derived from the spleen of a Gaucher patient. […] In addition, the MLPCN compound library has expanded, which increases the chance of finding new and better probes. This assay uses liquid chromatography linked to a mass spectrometer to assess the ability of glucocerebrosidase in the spleen homogenate to cleave either 4-methylumbelliferyl-beta-D-glucopyranoside substrate or a labeled version of the natural substrate, glucosylceramide.
NCGC Assay Protocol Summary: This is a fluorogenic enzyme assay with 4-methylumbelliferyl-beta-D-glucopyranoside as the substrate and N370S glucocerebrosidase from human spleen homogenate as the enzyme preparation. Upon the hydrolysis of this fluorogenic substrate, the resulting product, […] which can be detected by a standard fluorescence plate reader. Data were normalized to the controls for basal activity (without enzyme) and 100% activity (with enzyme). The AC50 values were determined from concentration-response data modeled with the standard Hill equation. Assay buffer: 50 mM citric acid (titrated with potassium phosphate to pH 5.0), 100 mM potassium chloride, 10 mM sodium chloride, 1 mM magnesium chloride, 0.01% Tween-20. […] Compounds were monitored using fluorescence detection with an excitation wavelength of […]. […]

Sequence of Lysosomal acid glucosylceramidase (Homo sapiens) (P04062 whole entry N409S): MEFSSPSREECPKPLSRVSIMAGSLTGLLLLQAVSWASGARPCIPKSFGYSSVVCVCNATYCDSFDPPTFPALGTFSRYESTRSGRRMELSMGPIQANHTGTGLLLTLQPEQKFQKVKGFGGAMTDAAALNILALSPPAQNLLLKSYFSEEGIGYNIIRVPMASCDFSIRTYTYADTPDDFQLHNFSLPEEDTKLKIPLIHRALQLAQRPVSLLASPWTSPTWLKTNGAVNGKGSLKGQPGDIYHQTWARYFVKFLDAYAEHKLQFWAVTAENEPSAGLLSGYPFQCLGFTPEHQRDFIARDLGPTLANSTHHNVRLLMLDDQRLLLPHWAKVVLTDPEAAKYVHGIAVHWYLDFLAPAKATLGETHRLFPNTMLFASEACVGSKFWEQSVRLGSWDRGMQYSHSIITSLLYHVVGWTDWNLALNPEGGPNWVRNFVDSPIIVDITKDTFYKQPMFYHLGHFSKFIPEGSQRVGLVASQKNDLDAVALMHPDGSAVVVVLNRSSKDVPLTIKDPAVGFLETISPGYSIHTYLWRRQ

Potency, active:
Cc1cc(C)n2ncc(C(=O)Nc3ccc(Br)cc3)c2n1 1.19 µM
O=C(Nc1ccccc1Sc1ccccc1)c1cnn2c1NC(=C1CC1)C=C2C(F)F 3 µM
Cc1cc(C)n2ncc(C(=O)Nc3ccc(C(F)(F)F)cc3)c2n1 1.34 µM
C#Cc1ccc(NC(=O)c2cnn3c(C)cc(C)nc23)cc1 3.73 µM
